Screens: PubChem BioAssay, The Scripps Research Institute Molecular Screening Center
Shown are actives, neighbours in structure and some others; about 2.8% of the full set was active somewhere.
MsrA inh – bovine MsrA enzyme inhibitors, primary screen, biochemical, absorbance, HTS | purified bovine MsrA, absorbance read-out | inhibition, % at 15.5 µM | actives 0.75% (n = 360,000) | AID 651718, 2012; in the data active means inhibition above about 4.5%
rCAG RNA binder – binders of r(CAG) RNA repeats, primary screen, biochemical, fluorescence | r(CAG) RNA repeat, TO-PRO-1 dye displacement fluorescence | inhibition, % at 3 µM | actives 1.3% (n = 370,000);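 active means inhibition above the plate cutoff, the mean of all test compounds on that plate plus 3 SD, cut at about 35% in these data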;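 further: higher means more dye released from RNA so lower well fluorescence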
sPLA2-III inh – human group III sPLA2 inhibitors, primary screen, biochemical, QFRET, BODIPY PC-A2 liposome substrate | Group 3 secretory phospholipase A2 (Homo sapiens), Q9NZ20 | inhibition, % at 12.2 µM | QFRET BODIPY PC-A2 liposome hydrolysis, fluorescence | actives 0.56% (n = 370,000) | AID 743126, 2013;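 active means inhibition above mean plus 3 SD of compounds lying within the high and low control bounds, cut at about 19% in these data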
Target sequence (Q9NZ20 whole entry, looked up): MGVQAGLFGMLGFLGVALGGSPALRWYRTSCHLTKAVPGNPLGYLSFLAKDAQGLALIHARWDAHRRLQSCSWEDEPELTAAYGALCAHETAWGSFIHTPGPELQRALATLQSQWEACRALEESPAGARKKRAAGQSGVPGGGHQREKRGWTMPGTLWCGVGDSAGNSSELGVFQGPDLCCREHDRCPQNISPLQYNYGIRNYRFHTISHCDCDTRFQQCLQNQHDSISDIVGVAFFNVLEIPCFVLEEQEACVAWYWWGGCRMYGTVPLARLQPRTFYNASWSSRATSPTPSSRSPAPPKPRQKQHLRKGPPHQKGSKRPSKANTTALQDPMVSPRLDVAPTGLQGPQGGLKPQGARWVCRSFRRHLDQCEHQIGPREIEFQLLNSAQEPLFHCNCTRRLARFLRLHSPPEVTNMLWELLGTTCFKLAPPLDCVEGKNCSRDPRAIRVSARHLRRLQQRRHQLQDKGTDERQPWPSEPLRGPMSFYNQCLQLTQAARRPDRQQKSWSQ
bovine MsrA act – bovine MsrA enzyme activators, primary screen, biochemical, absorbance, HTS; Methionine sulfoxide reductase A (Bos taurus); purified bovine MsrA, absorbance read-out; activation, % at 10.6 µM; actives 0.3% (n = 360,000); AID 602163, 2012; in the data active means activation above about 7.5%
rCAG binder conf – small molecules binding CAG repeat RNA – biochemical, fluorescence, confirmation. shares compounds with rCAG RNA binder. actives 70% (n = 4,300). inhibition, % at 3 µM. r(CAG) RNA repeat, TO-PRO-1 dye displacement fluorescence;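 active means inhibition above a per-plate cutoff, the mean inhibition of sample wells plus 3 SD, cut at about 35% in these data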;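 further: loss of TO-PRO-1 fluorescence as compound displaces dye from 1x1 AA loop RNA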
dCAG dye counter – displacement of TO-PRO-1 from CAG DNA duplex, counter-screen for rCAG RNA repeat binder project, biochemical, fluorescence, TO-PRO-1 dye, d(CAG) DNA oligo. inhibition, % at 3 µM. actives 94% (n = 4,300). d(CAG) DNA oligo TO-PRO-1 dye displacement. shares compounds with rCAG RNA binder. AID 652068, 2013;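 active means inhibition above its plate's cutoff, the mean test-well inhibition plus 3 SD, cut at about 4.8% in these data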;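 further: hits displace the dye from DNA and so lower well fluorescence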
DNA CAG DR – inhibitors of DNA CAG/GTC TO-PRO-1 complex, dose response, counter-screen for rCAG RNA repeat binder project, biochemical, fluorescence, TO-PRO-1 dye; shares compounds with rCAG RNA binder; DNA CAG/GTC duplex TO-PRO-1 dye displacement fluorescence; IC50, µM; actives 20% (n = 250); AID 686960, 2013; in the data active means IC50 below about 10 µM
Numbers stand for hits; n = inactive; x = not tested or not shown.

SMILES	MsrA inh	rCAG RNA binder	sPLA2-III inh	bovine MsrA act	rCAG binder conf	dCAG dye counter	others
CCSc1nsc(NC(=O)Nc2cccc(F)c2)n1	n	63	n	n	n	17
COC(=O)c1sc(OC)cc1OCc1ccc(C)cc1	n	n	n	n	x	x
COc1cc(/C=C2/C(=N)N3N=C(CC(=O)N4CCOCC4)SC3=NC2=O)ccc1OCc1ccccc1F	x	x	x	n	x	x
O=C(O)c1cccc(N/N=C(\N=Nc2ccccc2)c2ccccc2)c1	n	37.6	n	n	53.0	17.5
COc1ccc(N2CCN(S(=O)(=O)c3c(C)nc4sccn4c3=O)CC2)cc1	n	n	n	n	x	x
O=C(N/N=C1/CC2CCC1C2)c1cc2ccccc2cc1O (stereo not drawn)	n	51.1	n	n	n	n
Cc1ccc(OCC(=O)Nc2ccc(C(=O)Nc3ccccc3C(=O)O)cc2)cc1C	n	51	n	n	80	45
CCc1nnc(NS(=O)(=O)c2ccc(NC(=S)NC(=O)c3ccc(Br)cc3)cc2)s1	n	83	n	n	80	49
CC(C(=O)N(C)Cc1ccccc1)N1CCN(C/C=C/c2ccccc2)CC1 (stereo not drawn)	n	n	n	n	x	x
CCOC(=O)Cc1csc(NS(=O)(=O)c2ccc3c4c(cccc24)C(=O)N3CC)n1	n	56	n	n	47	13
CC(C)(C)C1CCc2c(sc(NC(=O)C3CC=CCC3C(=O)O)c2C#N)C1 (stereo not drawn)	n	80	n	n	72	36
O=C(O)CSc1nc(-c2ccc(Cl)cc2)nc2c1oc1ccccc12	n	41	n	n	82	62
COc1ccc(CCNC(=O)c2ccccc2NS(=O)(=O)c2cc(C(=O)O)ccc2OC)cc1	n	n	n	n	x	x
O=C(O)C/C(=C\c1cc2c(cc1Br)OCO2)c1nc2ccccc2s1	n	35	n	n	36	9.5
CCCn1c(O)c(/C=C2\C=NN=C2c2ccccc2)sc1=S	n	n	n	n	x	x
CSc1ncc(Cl)c(C(=O)Nc2cccc(C)c2)n1	n	n	n	n	x	x
CS(=O)(=O)c1ccccc1C(=O)Nc1cc(Cl)ccc1-n1cncn1	n	n	n	n	x	x
C=CCn1cc(/C=N/Nc2nc3ccccc3[nH]2)c2ccccc21	n	n	n	n	x	x
O=C(OCc1ccccc1)C1CCN(S(=O)(=O)c2cccs2)CC1	n	n	n	n	x	x
O=C(Nc1ccc(C(=O)O)cc1)/C(=C/c1ccc2c(c1)OCO2)NC(=O)c1cccc(Br)c1	n	50	n	n	41	10
Cc1c(O)nc(SCC(=O)Nc2ccc3c4c(cccc24)CC3)n(-c2ccc(F)cc2)c1=O	n	46	n	n	n	8.3
O=C(Nc1ccc(S(=O)(=O)Nc2nccs2)cc1)C1CC(=O)N(c2ccc(Cl)cc2)C1 (stereo not drawn)	n	54	n	n	41	15
CCc1cc2ccc(C)cc2nc1SCC(=O)Nc1cc(OC)c(OC)cc1C(=O)O	n	45	n	n	76	28	DNA CAG DR=n
Cn1cccc1/C=N/NC(=O)c1cccnc1	n	n	n	n	x	x
O=S(=O)(NCCCN1CCOCC1)c1ccc(Cl)cc1	n	n	n	n	x	x
SMILES	MsrA inh	rCAG RNA binder	sPLA2-III inh	bovine MsrA act	rCAG binder conf	dCAG dye counter	others
COC(=O)C1(NC(=O)NC23CC4CC(CC(C4)C2)C3)CCCCC1	n	n	n	n	x	x
CCOc1ccc(C(=O)Nc2nnc(S(=O)(=O)Nc3ccccc3C)s2)cc1	n	n	n	n	x	x
Cc1nn(-c2cccc(Cl)c2)c2nc(-c3ccco3)cc(C(=O)O)c12	n	71.7	n	n	77.4	39.7
COc1ccc([C@@H]2CC=C(C(=O)O)[C@H](c3ccc(C)cc3)N2S(=O)(=O)c2ccccc2C)cc1	n	66	n	n	63	26
Cc1oc2c(c(C)cc3oc(=O)c(CC(=O)N[C@@H](CC(C)C)C(=O)O)c(C)c32)c1C	n	43.3	n	n	n	6.3
O=C(Nc1cccc(Oc2ccc(C(=O)O)c(C(=O)O)c2)c1)c1ccc(-c2ccccc2)cc1	n	57.8	n	n	53.0	19.5
CCCCNC(=O)NS(=O)(=O)c1ccc(NC(=O)CSc2nnc(-c3cccs3)n2-c2ccc(OC)cc2)cc1	x	54	n	x	62	23
Cc1cccc(S(=O)(=O)Nc2nc3ccccc3nc2NCc2ccco2)c1	n	44.0	n	n	n	7.3
COc1ccc(-c2cc3c(=O)n(CC(=O)NCc4ccccc4OC)ncn3n2)cc1	n	n	n	n	x	x
O=c1c2ccccc2oc2cc(-c3ccc4[nH]ccc4c3)ccc12	n	35	n	n	n	11
Cc1csc2nc3cc(C(N)=O)ccc3c(=O)n12	n	n	n	n	x	x
CCOc1ccc(-n2c(SCC(=O)Nc3ccc(S(=O)(=O)Nc4nccs4)cc3)nnc2-c2ccc(C(C)(C)C)cc2)cc1	x	60	n	x	55	25
Cc1cccc(NC(=O)c2cc(Cl)nc3ccccc23)c1	n	n	n	n	x	x
CC(=O)C(Sc1nc(N2CCOCC2)nc(N2CCOCC2)n1)C(=O)Nc1ccccc1 (stereo not drawn)	n	n	n	n	x	x
Fc1ccc(CN2CCCN(C(=S)Nc3ccc(F)cc3)CC2)cc1	n	n	n	n	x	x
CC1(C)Cc2c(sc3nc(-c4ccccc4)n(N)c(=O)c23)CO1	n	n	n	n	x	x
COCCCNc1nc2nonc2nc1N1CCN(C2CCCC2)CC1	n	n	n	n	x	x
O=C(O)/C=C/c1cn(-c2ccccc2)nc1-c1cc2ccccc2o1	n	67	n	n	73	26	DNA CAG DR=n
CCOC(=O)CCC(NC(=O)CCCCCCCCC(=O)NC(CCC(=O)OCC)C(=O)OCC)C(=O)OCC (stereo not drawn)	n	n	n	n	x	x
CN=CC1=C(O)c2ccccc2C1=O	n	n	n	n	x	x
CCN(CC)S(=O)(=O)c1cccc(-c2n[nH]c(=S)n2/N=C/c2ccc(Br)cc2)c1	n	78.5	n	n	83.0	47.9
